Data from PubChem BioAssay (EPA / NIEHS).
The source made the active and inactive calls. Rule for the calls: active = hit-call score of the fitted dose curve at least 0.9, where 1 is the maximum; inactive = score below 0.9.

Assays:
Conditions in all cases: mRNA level, 48 h; actives raise or lower the signal
[1] = read-out: Glutamate-cysteine ligase catalytic (GCLC), GCLC (gene 2729); assay: LTEA_HepaRG_GCLC: Life Technologies and Expression Analysis (LTEA) Assay for Glutamate-cysteine ligase catalytic (GCLC) using HepaRG (AID 2283498)
Summary of the method: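 Read-out is GCLC transcript level by Fluidigm-based TaqMan qRT-PCR, normalized to three housekeeping genes and fitted in both directions relative to 0.5% DMSO. Human HepaRG cells received chemicals for 48 h, up to 100 uM.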

[2] = read-out: growth arrest and DNA damage 45 (GADD45G), GADD45G (gene 10912); assay: LTEA_HepaRG_GADD45G: Life Technologies and Expression Analysis (LTEA) Assay for growth arrest and DNA damage 45 (GADD45G) using HepaRG (AID 2283499)
Summary of the method: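 Differentiated human HepaRG cells in serum-free induction medium were exposed for 48 h to 8 half-log concentrations up to 100 uM in 0.5% DMSO, in duplicate. GADD45G mRNA was measured by TaqMan qRT-PCR, normalised to ACTB, GAPDH and POLR2A, and fitted bidirectionally against DMSO.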

[3] = read-out: Glutamate-cysteine ligase regulatory (GCLM), GCLM (gene 2730); assay: LTEA_HepaRG_GCLM: Life Technologies and Expression Analysis (LTEA) Assay for Glutamate-cysteine ligase regulatory (GCLM) using HepaRG (AID 2283500)
Summary of the method: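 Differentiated HepaRG cells exposed 48 h in serum-free induction medium to eight half-log concentrations up to 100 uM (0.5% DMSO). GCLM mRNA by TaqMan qRT-PCR, normalized to ACTB, GAPDH and POLR2A; bidirectional fit versus DMSO.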

[4] = read-out: Glutathione S-transferase M3 (GSTM3), GSTM3 (gene 2947); assay: LTEA_HepaRG_GSTM3: Life Technologies and Expression Analysis (LTEA) Assay for Glutathione S-transferase M3 (GSTM3) using HepaRG (AID 2283501)
Summary of the method: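 Differentiated HepaRG cells in serum-free induction medium were exposed in duplicate for 48 h to 8 half-log concentrations up to 100 uM in 0.5% DMSO. GSTM3 mRNA was measured by TaqMan qRT-PCR, normalized to ACTB/GAPDH/POLR2A, and fitted bidirectionally versus DMSO.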

[5] = read-out: Heat shock 70 kDa protein 1 (HSPA1A), gene 3303; assay: LTEA_HepaRG_HSPA1A: Life Technologies and Expression Analysis (LTEA) Assay for Heat shock 70 kDa protein 1 (HSPA1A) using HepaRG (AID 2283502)
Summary of the method: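 Human HepaRG cells in serum-free induction medium were exposed in duplicate for 48 h to 8 half-log concentrations, highest 100 uM, in 0.5% DMSO. HSPA1A mRNA read by TaqMan qRT-PCR, normalized to ACTB, GAPDH, POLR2A, fitted bidirectionally against DMSO.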

[6] = read-out: 3-Hydroxy-3-Methylglutaryl-CoA Synthase 2 (HMGCS2), HMGCS2 (gene 3158); assay: LTEA_HepaRG_HMGCS2: Life Technologies and Expression Analysis (LTEA) Assay for 3-Hydroxy-3-Methylglutaryl-CoA Synthase 2 (HMGCS2) using HepaRG (AID 2283504)
Summary of the method: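 Differentiated human HepaRG cells were exposed in duplicate for 48 h in serum-free induction medium to eight concentrations (top 100 uM, half-log steps, 0.5% DMSO). HMGCS2 mRNA was quantified by TaqMan qRT-PCR, normalised to ACTB, GAPDH and POLR2A, then fitted bidirectionally against DMSO.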

[7] = read-out: HGF (gene 3082); assay: LTEA_HepaRG_HGF: Life Technologies and Expression Analysis (LTEA) Assay for Hepatocyte Growth Facto (HGF) using HepaRG (AID 2283505)
Summary of the method: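 Differentiated human HepaRG cells in serum-free induction medium were exposed in duplicate for 48 h to eight concentrations (top 100 uM, half-log steps, 0.5% DMSO). HGF mRNA was quantified by qRT-PCR, normalized to ACTB, GAPDH and POLR2A.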

[8] = read-out: Insulin-like growth factor-binding protein 1 (IGFBP1), IGFBP1 (gene 3484); assay: LTEA_HepaRG_IGFBP1: Life Technologies and Expression Analysis (LTEA) Assay for Insulin-like growth factor-binding protein 1 (IGFBP1) using HepaRG (AID 2283508)
Summary of the method: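 Differentiated human HepaRG cells in serum-free induction medium were exposed in duplicate for 48 h to eight concentrations, top 100 uM with half-log dilutions, in 0.5% DMSO. Transcript levels came from qRT-PCR normalised to ACTB, GAPDH and POLR2A, fitted bidirectionally against DMSO.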

[9] = read-out: Interleukin 6 (IL6), IL6 (gene 3569); assay: LTEA_HepaRG_IL6: Life Technologies and Expression Analysis (LTEA) Assay for Interleukin 6 (IL6) using HepaRG (AID 2283509)
Summary of the method: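 HepaRG, ~100,000 cells/well, 48 h pre-culture; serum-free induction medium; cmpd 8-pt half-log from 100 uM, 0.5% DMSO, duplicate, 48 h. Lysis in RLT, TaqMan qRT-PCR; gain or loss vs DMSO.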

[10] = read-out: Interleukin 6 Receptor (IL6R), IL6R (gene 3570); assay: LTEA_HepaRG_IL6R: Life Technologies and Expression Analysis (LTEA) Assay for Interleukin 6 Receptor (IL6R) using HepaRG (AID 2283510);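 for AC50: TaqMan qRT-PCR signal normalized to ACTB GAPDH and POLR2A housekeeping genes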
Summary of the method: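 Differentiated HepaRG cells, plated 48 h, then exposed in duplicate for 48 h in serum-free induction medium to 8 half-log concentrations (top 100 uM, 0.5% DMSO). IL6R mRNA measured by TaqMan qRT-PCR, normalized to ACTB/GAPDH/POLR2A; bidirectional fit vs DMSO.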

[11] = read-out: Potassium channel subfamily K member 1 (KCNK1), KCNK1 (gene 3775); assay: LTEA_HepaRG_KCNK1: Life Technologies and Expression Analysis (LTEA) Assay for Potassium channel subfamily K member 1 (KCNK1) using HepaRG (AID 2283511)
Summary of the method: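 Gain or loss of KCNK1 mRNA is the read-out, quantified by qRT-PCR against three housekeeping genes after 48 h chemical treatment of human HepaRG liver cells. Concentrations ran from 100 uM downward in half-log steps, vehicle 0.5% DMSO.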

[12] = read-out: Keratin 19 (KRT19), KRT19 (gene 3880); assay: LTEA_HepaRG_KRT19: Life Technologies and Expression Analysis (LTEA) Assay for Keratin 19 (KRT19) using HepaRG (AID 2283512)
Summary of the method: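 Differentiated human HepaRG cells, plated 48 h, were exposed in duplicate for 48 h in serum-free induction medium to eight half-log concentrations up to 100 uM in 0.5% DMSO. KRT19 mRNA was quantified by qRT-PCR, normalized to ACTB, GAPDH and POLR2A, and fitted bidirectionally versus DMSO.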

[13] = read-out: JUN Transcription Factor, JUN (gene 3725); assay: LTEA_HepaRG_JUN: Life Technologies and Expression Analysis (LTEA) Assay for JUN Transcription Factor using HepaRG (AID 2283513)
Summary of the method: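 HepaRG cells, 48 h post-plating, exposed 48 h in serum-free induction medium to 8-point half-log series (top 100 uM, 0.5% DMSO), duplicate; mRNA by qRT-PCR (TaqMan, Fluidigm), normalized to ACTB/GAPDH/POLR2A; bidirectional fit vs DMSO.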

[14] = read-out: Lipase C (LIPC), LIPC (gene 3990); assay: LTEA_HepaRG_LIPC: Life Technologies and Expression Analysis (LTEA) Assay for Lipase C (LIPC) using HepaRG (AID 2283514)
Summary of the method: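 Read-out is LIPC transcript level by TaqMan qRT-PCR, normalized to three housekeeping genes, after 48 h chemical treatment of human HepaRG liver cells. Curves span eight concentrations topping at 100 uM; activity in either direction scored relative to 0.5% DMSO.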

[15] = read-out: Lipoprotein lipase (LPL), LPL (gene 4023); assay: LTEA_HepaRG_LPL: Life Technologies and Expression Analysis (LTEA) Assay for Lipoprotein lipase (LPL) using HepaRG (AID 2283515)
Summary of the method: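 Read-out is LPL transcript level by qRT-PCR, normalized to three housekeeping genes and fitted bidirectionally against the DMSO control. Human HepaRG cells received chemicals for 48 h at up to 100 uM.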

[16] = read-out: MicroRNA 122 (MIR122), gene 406906; assay: LTEA_HepaRG_MIR122: Life Technologies and Expression Analysis (LTEA) Assay for MicroRNA 122 (MIR122) using HepaRG (AID 2283516); note: the transcript read is the microRNA miR-122
Summary of the method: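 Differentiated human HepaRG cells in serum-free induction medium exposed 48 h to 8 half-log concentrations from 100 uM in 0.5% DMSO, duplicate. MIR122 quantified by Fluidigm TaqMan qRT-PCR, normalised to ACTB, GAPDH, POLR2A; fold change fitted bidirectionally versus DMSO.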

[17] = read-out: matrix metalloproteinase-10 (MMP10), MMP10 (gene 4319); assay: LTEA_HepaRG_MMP10: Life Technologies and Expression Analysis (LTEA) Assay for matrix metalloproteinase-10 (MMP10) using HepaRG (AID 2283517)
Summary of the method: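 Gain or loss of MMP10 mRNA is fitted relative to the 0.5% DMSO vehicle. The human hepatic line HepaRG receives a 48-hour serum-free exposure, in duplicate, with a maximum concentration of 100 uM.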

[18] = read-out: Insulin Like Growth Factor 1 (IGF1), IGF1 (gene 3479); assay: LTEA_HepaRG_IGF1: Life Technologies and Expression Analysis (LTEA) Assay for Insulin Like Growth Factor 1 (IGF1) using HepaRG (AID 2283506)
Summary of the method: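 Differentiated HepaRG cells in serum-free induction medium, exposed 48 h in duplicate to 8 half-log concentrations up to 100 uM in 0.5% DMSO. IGF1 mRNA by Fluidigm qRT-PCR, normalised to ACTB, GAPDH and POLR2A.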

[19] = read-out: Intercellular Adhesion Molecule 1 (ICAM1), ICAM1 (gene 3383); assay: LTEA_HepaRG_ICAM1: Life Technologies and Expression Analysis (LTEA) Assay for Intercellular Adhesion Molecule 1 (ICAM1) using HepaRG (AID 2283507)
Summary of the method: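 Differentiated HepaRG cells in serum-free induction medium were exposed in duplicate for 48 h to eight half-log concentrations up to 100 uM in 0.5% DMSO. Transcript levels were measured by qRT-PCR normalized to ACTB, GAPDH and POLR2A; bidirectional fits relative to DMSO.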

Measured: AC50

CCCOC(=O)c1ccc(O)cc1
not listed: [18] | [19]
inactive: all other assays above

CCCCCCCCOC(=O)CCCCCCCCC(=O)OCCCCCCCC
not listed: [8] | [18] | [19]
inactive: all other assays above

NC(=O)N1C(=O)C(C(=O)c2cc(Cl)cs2)c2cc(F)c(Cl)cc21 (stereo not given)
active: [1] 34.1 µM | [2] 30.4 µM | [5] 72.3 µM | [6] 20.7 µM | [8] 16 µM | [9] 31.7 µM | [10] 30.9 µM | [11] 29.1 µM | [12] 13.2 µM | [13] 30.3 µM | [14] 21.2 µM | [15] 90.6 µM | [16] 26.4 µM | [17] 34.9 µM
inactive: [3] | [4] | [7]

CC1=C(/C=C/C(C)=C/C=C/C(C)=C/C(=O)O)C(C)(C)CCC1
active: [3] 25.8 µM | [6] 23.9 µM | [18] 31.8 µM | [11] 10.2 µM
not listed: [5] | [10] | [12] | [19]
inactive: all other assays above

Oc1cccc(O)c1
not listed: [18]
inactive: all other assays above

O=c1c(-c2ccc(O)cc2)coc2cc(O)ccc12
not listed: [18]
inactive: all other assays above

Cc1cc(C)c(O)c(C)c1
not listed: [18]
inactive: all other assays above

CC(C)(C)c1cccc(C(C)(C)C)c1O
not listed: [18] | [19]
inactive: all other assays above

CCCCCCCCCCCCCCCS(=O)(=O)Oc1ccccc1
not listed: [18] | [19]
inactive: all other assays above

CCCCC(CC)COC(=O)CCCCC(=O)OCc1ccccc1 (stereo not given)
not listed: [18] | [19]
inactive: all other assays above
